Only some compounds are listed: those with a hit (about 2.6% of all), similar ones and a draw of the others.
Shn3 3UTR inh = Schnurri-3 reporter inhibition in Clone20 osteoblasts; Clone20 osteoblast Shn3 3'UTR firefly luciferase, 24 h; inhibition, % at 12.5 µM; 360,000 tested, 0.52% active; AID 588674;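 active = mean inhibition of at least 75% with every replicate also reaching 75%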;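 also: 0% = median of neutral control wells and 100% = pilot-screen positive control compound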
Peg3 promoter = reduces Peg3 promoter-driven luciferase expression in HeLa. HeLa PEG-Prom luciferase reporter, luminescence, overnight. 360,000 tested, 1.7% active. inhibition, % at 20 µM;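 active = inhibition of at least 50% at 20 µM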
HIF-2a inh = inhibitors of HIF-2a; inhibition, % at 18.8 µM; 360,000 tested, 0.72% active; 786-0 RCC cells HIF-2a reporter, luciferase luminescence, overnight;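 active = inhibition of the luminescence signal of 40% or more relative to plate controls, in a single-dose primary screen at 18.75 µM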
KKLEB tox = reduces viability of KKLEB cystic fibrosis airway cells | activity change (cytotoxicity), % at 5 µM | AID 602141 | KKLEB CF airway cells viability, ATPlite luminescence, overnight; stronger effect = lower value; cells stimulated with P. aeruginosa culture filtrate | 360,000 tested, 0.36% active;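 active = corrected activity change at or below -50% at 5 µM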
CF NFkB block = inhibitors of cystic fibrosis induced NF-kB | KKLEB NF-kB-GFP reporter, PAF-induced, GFP fluorescence overnight | inhibition, % at 5 µM | 360,000 tested, 0.86% active | AID 588850;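 active = at least 50% inhibition at 5 µM, scaled per plate between neutral and stimulator controls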;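 also: PAF is a Pseudomonas aeruginosa culture filtrate used as stimulus; plate controls were PAF-stimulated DMSO wells for no effect and unstimulated DMSO wells for full effect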
CF NFkB inh conf = confirmation of cystic fibrosis induced NF-kB inhibitors; inhibition, % at 5 µM; KKLEB CF airway cells, PAF-induced NF-kB-GFP fluorescence, overnight; AID 602472; shares compounds with CF NFkB block; 1,300 tested, 64% active; in the data active = inhibition above about 40%;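 also: stimulus PAF is a Pseudomonas aeruginosa filtrate and not platelet activating factor; plate controls were DMSO wells with stimulus for no effect and unstimulated DMSO wells for full effect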
Starred values were filed as active, the others as inactive; ? = inconclusive; . = not tested or not shown; ! = repeats disagree.

SMILES | Shn3 3UTR inh | Peg3 promoter | HIF-2a inh | KKLEB tox | CF NFkB block | CF NFkB inh conf
CN(c1ccccc1)S(=O)(=O)c1ccc(C(=O)N2CCN(c3ccccc3F)CC2)cc1 | 19 | 4 | -6 | 6 | 2 | .
CC(=O)c1ccc(N(CC(=O)Nc2cc(C)on2)S(=O)(=O)c2ccc(C)cc2)cc1 | 9 | 0 | 6 | 9 | -5 | .
O=C(Nc1ccccc1)c1c(F)c(F)c(F)c(F)c1F | -2 | -21 | 9 | -8 | 6 | .
O=C(COC(=O)c1cc([N+](=O)[O-])ccc1Cl)NC1CCCC1 | 6 | 6 | 17 | -2 | -11 | .
Cc1ccc2occ(/C=N/NC(=O)c3ccc(O)cc3)c(=O)c2c1 | -9 | -6 | 19 | -24 | 66* | 29
CCn1c(=N)c(C(=O)NC)cc2c(=O)n3cccc(C)c3nc21 | 5 | 25 | 22 | 8 | -43 | .
Cc1nn(-c2ccccn2)c2c1-c1nc(N)ncc1CC2 | -64 | -235 | -163 | -12 | 58* | 54*
CC(=O)c1ccc(N(C(=O)CNC(=O)c2ccco2)C(C(=O)NC2CCCC2)c2cccnc2)cc1 (stereo unspecified) | -25 | -3 | 13 | 6 | -8 | .
CC(=O)[C@@]1(O)CC[C@H]2[C@@H]3C[C@H](C)C4=CC(=O)CC[C@]4(C)[C@H]3CC[C@@]21C | 7 | -7 | 19 | 18 | 54* | -86
Cc1ccc(/C=[N+](\[O-])c2ccc(N(C)C)cc2)c2nsnc12 | ? | -158 | 21 | -24 | 68* | -68
CN(C(=O)COc1ccccc1C(=O)NCCOc1ccccc1)c1ccccc1 | 94* | 106* | -10 | -26 | 57* | 23
Cc1cc(C(=O)Nc2cnc3ccccc3c2)ccc1[N+](=O)[O-] | -45 | -269 | -313 | 6 | -16 | .
O=C(CCNC(=O)c1ccc(Cl)cc1)Nc1cc(C(F)(F)F)ccc1N1CCOCC1 | -10 | -5 | 3 | -3 | -17 | .
CCCOc1ccc(C(=O)OCCN(CC)CC)cc1N | -4 | 5 | -15 | 4 | 75* | 16
COCCNc1nc(NCc2ccccc2OC)c2sccc2n1 | 73 | 17 | 10 | 6 | -39 | .
CS(=O)(=O)Nc1ccccc1C(=O)OCC(=O)NCc1cccs1 | 1 | 2 | 6 | -14 | 51* | 7
CCOC(=O)[C@]12CCC=C1N(Cc1ccc(Cl)cc1Cl)C(=O)[C@H](CC(=O)NCc1ccc(OC)c(OC)c1)C2 | . | . | -10 | . | . | .
O=C1CCCC2=C1C(c1ccncc1)c1c(nc(SCc3ccccc3Cl)[nH]c1=O)N2 (stereo unspecified) | -10 | 20 | 19 | 9 | 0 | .
CC(C)Oc1ccc(C(=O)/C=C2/C(=O)Nc3ccccc32)cc1 | 8 | 5 | -7 | -16 | 15 | .
Cc1ccc2occ(/C=N/NC(=O)c3ccccc3Br)c(=O)c2c1 | 26 | 29 | 34 | 1 | 57* | 57*
COc1ccc(-c2cc3c(=O)n(CC(=O)NCc4ccc(C)cc4)ncn3n2)cc1 | -26 | -1 | 5 | -15 | 54* | 13
Oc1c(C(c2ccccc2)N2CCOCC2)ccc2ccccc12 (stereo unspecified) | 11 | 56* | 10 | -44 | 79* | -13
COc1ccc(C2=Nn3c(nnc3-c3ccccc3OC)SC2)cc1OC1CCOC1 (stereo unspecified) | 12 | 6 | 36 | -3 | 58* | 81*
Cc1ccc2c(c1)C(=O)C(=O)N2Cc1ccc(C(F)(F)F)cc1 | -1 | 3 | -13 | -18 | 55* | 72*
O=[N+]([O-])c1cccc(NC(=S)Nc2nc(-c3ccccc3Cl)cs2)c1 | 26 | -35 | -109 | -17 | 50* | 67*
CCSc1nsc(NC(=O)Nc2cccc(OC)c2)n1 | -17 | -79 | -187 | -7 | 70* | 53*
CC(=O)N1c2ccc(S(=O)(=O)N3CCC(C(=O)N4CCC(C)CC4)CC3)cc2CC1C (stereo unspecified) | 37 | -8 | 15 | -6 | -5 | .

Screening results from PubChem BioAssay.
